# In the library only some 15% were active in any assay of this set; here they are far more common.
# RORg inh: inhibitors of mouse ROR gamma transcriptional activity | AID 2551 | Drosophila S2 Gal4-RORgamma UAS-luciferase reporter, 20 h | 310,000 tested, 5.4% active | P51450 | Potency, µM (titrated, usually from 53.6 µM), without a hit: top-dose activity change, negative = inhibition, most hits filed as inhibitors; further: nearly all actives have a fitted effect of over 60% in size
#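 Using a luciferase readout, inhibitors were identified by reduced reporter activity in Drosophila cells coexpressing a copper-inducible Gal4–ROR gamma fusion and UAS-driven Photinus luciferase, incubated 20 hr after 700 uM copper sulfate.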
# ELG1 DNA repair: ELG1-dependent DNA repair inhibition | HEK293T ELG1-luciferase reporter, luminescence, 16 h; DNA damage induced by 5-fluorouridine | Potency, µM (series often up to 46.1 µM), for inactives: top-dose activity change, negative = inhibition, actives largely listed as inhibitors | 330,000 tested, 2.3% active; further: nearly all actives have a fitted effect of over 55% in size
#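 5-Fluorouridine DNA damage + compound/DMSO, 2,000 cells/well, 16 h, 37 °C/5% CO2. ONE-Glo, 30 min RT, luminescence. Readout = decrease in reporter signal.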
# Gal4-VP16 FLuc: inhibits Gal4-VP16 luciferase reporter, ROR gamma counter-screen. Drosophila S2 Gal4-VP16 UAS-luciferase, luminescence, 20 h. Potency, µM (titrated, usually from 53.6 µM), without a hit: at the highest dose activity, negative = inhibition, usual class: inhibitors. 310,000 tested, 3.5% active. AID 2546;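 further: Gal4-VP16 expression switched on by copper sulfate through the metallothionein promoter; nearly all actives have a fitted effect of over 50% in size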
# TDP1 cell CPT: growth inhibition of DT40 Tdp1-/-;hTDP1 cells with camptothecin (screen for TDP1 inhibitors); Potency, µM (titrated, usually from 46.2 µM), for inactives: at the highest dose activity change, negative = growth inhibition, usual class: inhibitors; AID 686979; chicken DT40 Tdp1-/-;hTDP1 cells + 20 nM CPT, ATP luminescence, 48 h; 420,000 tested, 12% active; further: nearly all actives have a fitted effect of over 55% in size
#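 Chicken DT40 Tdp1-/- cells stably complemented with human TDP1 were seeded at 400 cells/well in medium containing 20 nM camptothecin, exposed to pin-transferred compounds, and grown at 37 °C for at least 48 hr. Viability was read as ATP luminescence.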
# 12-LOX inh: inhibitors of human 12S-lipoxygenase ALOX12 | P18054 | purified 12hLO, xylenol orange hydroperoxide absorbance | Potency, µM (doses to about 108 µM), for the others: top-dose activity change, negative = inhibition, usual class: inhibitors | 580,000 tested, 1.1% active
# Target sequence (P18054 whole entry, looked up): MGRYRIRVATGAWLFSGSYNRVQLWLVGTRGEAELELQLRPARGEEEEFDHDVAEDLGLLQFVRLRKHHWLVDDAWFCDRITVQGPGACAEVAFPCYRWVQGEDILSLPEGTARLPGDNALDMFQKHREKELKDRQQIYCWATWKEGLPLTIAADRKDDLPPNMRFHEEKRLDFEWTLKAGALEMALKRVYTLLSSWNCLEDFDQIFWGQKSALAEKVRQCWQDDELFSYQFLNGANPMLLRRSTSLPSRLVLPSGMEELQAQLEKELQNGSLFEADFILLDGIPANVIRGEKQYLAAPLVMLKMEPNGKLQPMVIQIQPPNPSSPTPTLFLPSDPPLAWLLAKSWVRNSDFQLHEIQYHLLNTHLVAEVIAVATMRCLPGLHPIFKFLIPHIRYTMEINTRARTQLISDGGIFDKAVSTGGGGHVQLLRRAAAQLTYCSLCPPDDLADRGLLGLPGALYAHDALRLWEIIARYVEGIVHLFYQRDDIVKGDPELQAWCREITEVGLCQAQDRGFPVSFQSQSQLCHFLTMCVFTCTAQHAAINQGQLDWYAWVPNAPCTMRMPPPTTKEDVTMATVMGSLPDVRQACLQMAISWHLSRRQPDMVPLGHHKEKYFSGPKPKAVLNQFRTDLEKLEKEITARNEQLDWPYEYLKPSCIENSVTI
#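 Purified human 12hLO at 150 nM in 25 mM Hepes, 0.01% Triton X-100, pH 7.0, preincubated 15 min at room temperature with compound. Reaction started with 40 uM arachidonic acid, 30 min at room temperature. Hydroperoxide measured by Fe-xylenol orange, 573/405 nm absorbance ratio.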
# TDP1 cell noCPT: qHTS for Inhibitors of human tyrosyl-DNA phosphodiesterase 1 (TDP1): qHTS in cells in absence of CPT. DT40 Tdp1-/- hTDP1 cells, no CPT, ATP luminescence, 48 h. Potency, µM (doses to about 46.2 µM), for inactives: top-dose activity change, negative = growth inhibition, usual class: inhibitors. 420,000 tested, 15% active. AID 686978, 2013; further: nearly all actives have a fitted effect of over 55% in size
#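 Luminescent ATP content (CellTiter-Glo) served as the growth readout. Knockout chicken DT40 cells expressing human TDP1 were exposed to compounds without camptothecin for a minimum 48 hr at 37 °C.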
# Starred values were filed as active, the others as inactive; i = inactive; ? = inconclusive; nt = no result given; [ ] = remark or other dose. The call rests on the fitted dose curve; in most records, active means well fitted curve in the direction sought with a large enough effect; inconclusive means small, poorly fitted or top-dose-only effect, or another doubt; inactive means no such curve, though single readings can be large; an effect the other way counts as inactive or inconclusive. On the % scale 0 is the no-effect control and ±100 the full control effect; potency means the concentration at half of the fitted maximal effect.
SMILES,RORg inh,ELG1 DNA repair,Gal4-VP16 FLuc,TDP1 cell CPT,12-LOX inh,TDP1 cell noCPT
N#Cc1ccc(C(=O)N2CCCCCNC(=O)CC2c2ccccc2)cc1 (configuration not stated),nt,nt,nt,nt,13.3%,nt
Cc1ccccc1NC(=O)C1CCN(C(=O)N2CCOc3ccccc32)CC1,-9.6%,-0.9%,-6.7%,-23.1%,?,-18.8%
COc1cc2c(cc1OC)-c1nnc(-c3cccs3)n1C1(CCCC1)C2,11.2%,-3.5%,-11.2%,20.6µM*,-16.3%,20.6µM*
COC(=O)c1cc(=O)nc2sc(-c3ccc(F)cc3)nn12,-6.2%,16.2%,5.3%,23.1µM*,nt,?
Cc1ccccc1-c1cnc2[nH]cc(CC(=O)N3CCOCC3)c2c1,nt,nt,nt,nt,4.1%[176 µM],nt
COc1ccc(NS(=O)(=O)c2cccc(C(=O)N/N=C/c3ccc4c(c3)OCCO4)c2)cc1,-16.6%,7.0%,1.7%,-14.4%,-4.0%,?
COc1ccc(NC(=O)CN2CCC(C)CC2)cc1,-8.8%,?,-1.8%,-0.7%,20.0%,-7.3%
Cc1ccc(OCc2nc3ccccc3n2C(C(=O)Nc2c(C)cccc2C)C2CC2)cc1 (configuration not stated),nt,nt,nt,?,13.1%,?
CN(C)C(=O)c1ccc(OC2CCN(C(=O)c3c(F)cccc3F)CC2)nc1,nt,nt,nt,nt,30.6%,nt
CCc1cccc(NC(=O)C2CCCN2S(=O)(=O)c2ccc3nc(-c4ccccc4)[nH]c3c2)c1 (configuration not stated),nt,nt,nt,7.31µM*,-6.0%,8.2µM*
CCNC(=S)Nc1ccc2c(c1)c(=O)n(C)n2Cc1cccc(C(F)(F)F)c1,nt,nt,nt,?,?,23.1µM*
COC[C@H]1C[C@@H](NC(C)=O)[C@H](O)[C@@H]1O,nt,nt,nt,nt,105.4%[176 µM],nt
O=C(N/N=C/c1ccco1)c1cc(C2CC2)nc2ccccc12,-42.6%,-2.0%,5.7%,nt,-2.8%,nt
CCCc1ccc(-c2cc(C(=O)N/N=C/c3ccc([N+](=O)[O-])o3)c3ccccc3n2)cc1,7.08µM*,?,8.91µM*,16.4µM*,5.2%,8.2µM*
CN(CC(=O)Nc1ccc(F)c(Cl)c1)S(=O)(=O)c1cccc2nsnc12,124.1%,-22.0%,0.0%,20.6µM*,-7.5%,18.4µM*
CCOc1ccccc1Nc1nc(-c2sc(NC(=O)c3cccc(Cl)c3)nc2C)cs1,11.2µM*,3.4%,-28.4%,?,?,?
COc1cc(C)cc2oc(=O)c(CC(=O)Nc3ccc4c(c3)OCO4)c(C)c12,nt,nt,nt,nt,-28.0%,nt
COc1ccccc1-c1ccc(SCc2ccc(C)cc2)nn1,?,?,21.3%,?,6.6%,14.6µM*
CCN(C[C@H]1N[C@@](CC)(C(=O)OC)[C@H]2C(=O)N(Cc3ccccc3)C(=O)[C@@H]12)C(C)=O,nt,?,nt,-6.8%,-19.7%,-0.9%
O=C1C=CC(=O)N1CCCCCCN1C(=O)C=CC1=O,3.16µM*,23.1µM*,0.891µM*,1.46µM*,?,2.06µM*
COCCN1C(=O)c2cccn2CC1CNC(=O)Cc1ccccc1F (configuration not stated),nt,nt,nt,nt,43.3%,nt
COc1ccc(-n2nc(C)c([C@@H]3C=C[C@@H](NCc4cccc(Cl)c4)C3)c2C)cc1,nt,nt,nt,nt,-24.7%[176 µM],nt
CCCc1nnc(NC(=O)CCC(=O)N2CCN(Cc3ccc(C)cc3C)CC2)s1,?,?,-23.2%,-21.7%,-11.7%,8.2µM*
CCCCC(=O)NC(=S)NNC(=O)CCc1ccccc1,11.2µM*,-0.1%,-6.8%,20.6µM*,-24.7%,20.6µM*
O=C1CC2(CCN(C(=O)COc3ccccc3F)CC2)Oc2ccccc21,nt,?,nt,-14.7%,-6.1%,?
SMILES,RORg inh,ELG1 DNA repair,Gal4-VP16 FLuc,TDP1 cell CPT,12-LOX inh,TDP1 cell noCPT
CCCCC(=O)N/N=C/c1ccc(C)cc1,nt,nt,nt,nt,-0.9%,nt
Cc1ccc(S(=O)(=O)N(C)C)cc1NC(=O)c1cncc(Br)c1,10µM*,14.6µM*,2.51µM*,13µM*,0.1%,11.6µM*
Cc1ccc(C(=O)N2CC(C(=O)NC3CCCCC3)C3(CCOCC3)C2)cc1 (configuration not stated),nt,nt,nt,nt,59.5%,nt
Cc1c(/C=N/NC(=O)c2cccnc2)c2ccccn2c1C(=O)c1ccc(F)cc1,12.1%,18.4µM*,-2.2%,nt,nt,nt
Cc1ccccc1CNC(=O)C(=O)NCC1CCCN1S(=O)(=O)c1cccs1 (configuration not stated),nt,-40.1%,nt,?,-19.6%,?
O=C(NCc1cccs1)c1nc(-c2cccc(C(F)(F)F)c2)c2cnccn12,nt,nt,nt,nt,-20.8%,nt
O=C(NC1CC2CCCC(C1)N2Cc1ccco1)NC12CC3CC(CC(C3)C1)C2 (configuration not stated),0.0%,-1.7%,3.3%,20.6µM*,-0.3%,18.4µM*
COc1ccc2oc(=O)c(-c3cn4cccc(C)c4n3)cc2c1,nt,nt,nt,nt,-9.6%,nt
CCc1cc(C(=O)Nc2ncccc2O)sc1C,7.94µM*,?,10µM*,?,193.3%,-21.5%
COc1ccc(NC2c3ccccc3C(=O)N2c2ccccn2)cc1Cl (configuration not stated),19.6%,7.2%,-7.5%,-18.9%,25.4%,?
CCCCNC(=O)C1(C)CCCCCN1Cc1cc2ccccc2o1 (configuration not stated),nt,nt,nt,18.4µM*,-20.2%,?
CC(C)n1c(O)c(N=NC(=O)Cn2ccc(C(F)(F)F)n2)c2ccccc21,-4.0%,-15.6%,-9.4%,?,11.1%,8.2µM*
O=C1C(Cl)=C(NC(=O)c2ccccc2)C(=O)C(Cl)=C1NC(=O)c1ccccc1,7.08µM*,-4.0%,?,1.3µM*,?,2.59µM*
CNC(=S)N/N=C/c1cn(Cc2c(F)cccc2Cl)c2ccccc12,0.447µM*,?,5.01µM*,?,25.1µM*,11.6µM*
O=C(NCc1ccncc1)c1csc([C@@H]2O[C@H](CO)[C@@H](O)[C@H]2O)n1,nt,nt,nt,2.06µM*,?,2.31µM*
CCOC(=O)C1=C(Nc2ccccc2)CC(C)(O)C(C(=O)OCC)C1c1ccc(Br)cc1 (configuration not stated),?,?,-3.0%,?,-3.0%,16.4µM*
